From PubChem BioAssay (NCI) come the findings set out here.

About 83,000 compounds went through this panel and 20% of them were active in at least one assay; those are over-represented in the sample as a whole.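 In brief: 96-well plates, 48 h treatment, single concentration, percent growth endpoint.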 Calls of active or inactive are those of the source. How the source made its calls: active means growth percent below 10; inactive means the rest.

Holding throughout (experiment): NCI-60 one-dose screen, 48 h (100 = growth as untreated, 0 = no growth, -100 = all killed)
One assay deals with A549/ATCC NSCLC. To be noted: 10 µM unless noted.
A further assay deals with K-562 leukemia. Particulars: 10 µM unless noted.
Another assay concerns SF-295 CNS. To be noted: 10 µM unless noted.
Another assay has as its system SF-539 CNS. To be noted: 10 µM unless noted.
A further assay has as its system UACC-257 melanoma. To be noted: 10 µM unless noted.
The next assay has as its system HCT-15 colon. To be noted: 10 µM.
For a further assay, the system named is HT29 colon. Particulars: 10 µM unless noted.
A further assay concerns SNB-75 CNS. To be noted: 10 µM unless noted.
For a further assay, the system named is PC-3 prostate. To be noted: 10 µM unless noted.
The test system of a further assay is SK-MEL-5 melanoma. Particulars: 10 µM unless noted.
The subject of a further assay is SK-MEL-2 melanoma. Particulars: 10 µM unless noted.
Another assay has as its system ACHN renal. To be noted: 10 µM unless noted.
A further assay relates to A498 renal. Particulars: 10 µM unless noted.
The subject of a further assay is HL-60(TB) leukemia. To be noted: 10 µM unless noted.
Another assay relates to OVCAR-8 ovarian. Particulars: 10 µM unless noted.
For another assay, the system named is OVCAR-4 ovarian. To be noted: 10 µM unless noted.
The next assay has as its system IGROV1 ovarian. Particulars: 10 µM.
Another assay relates to HS 578T breast. To be noted: 10 µM unless noted.
The next assay concerns T-47D breast. Particulars: 10 µM unless noted.
Another assay has as its system HCC-2998 colon. To be noted: 10 µM unless noted.

With `O=S(=O)(c1ccc(Cl)cc1)C(Cl)(Cl)Cl`, the growth in the assay with A549/ATCC NSCLC was 56.6% (inactive); in the assay with K-562 leukemia, 19.6% (inactive); in the assay with SF-295 CNS, 78.2% (inactive); with SF-539 CNS it was 33.8% (inactive); with UACC-257 melanoma, 28.2% (inactive); with HCT-15 colon it was 39% (inactive). The growth in the assay with HT29 colon is 12.2% (inactive); in the assay on SNB-75 CNS, 39.6% (inactive); with PC-3 prostate it was 49.1% (inactive); in the assay on SK-MEL-5 melanoma, 42.5% (inactive); in the assay with SK-MEL-2 melanoma, 25.1% (inactive); in the assay with ACHN renal, 26.1% (inactive). Moreover, the growth was 56.4% (inactive) with A498 renal; 1.02% (active) in the assay on HL-60(TB) leukemia; 58.5% (inactive) in the assay with OVCAR-8 ovarian; 61.6% (inactive) with OVCAR-4 ovarian; 33.6% (inactive) in the assay with IGROV1 ovarian; 55.8% (inactive) in the assay on HS 578T breast. Besides, the growth was 11.4% (inactive) in the assay with T-47D breast and 18.3% (inactive) in the assay with HCC-2998 colon.

Consider `CC(C)CCC1(CCO)C(=O)NC(=S)NC1=O`, for which the growth is 91.9% (inactive) in the assay on A549/ATCC NSCLC; 120% (inactive) with K-562 leukemia; 103% (inactive) with SF-295 CNS; 125% (inactive) in the assay with SF-539 CNS; 100% (inactive) with UACC-257 melanoma; 91.7% (inactive) in the assay on HCT-15 colon. The growth was 99.3% (inactive) in the assay on HT29 colon; 99.8% (inactive) with SNB-75 CNS; 87.8% (inactive) with PC-3 prostate; 105% (inactive) with SK-MEL-5 melanoma; 101% (inactive) with SK-MEL-2 melanoma; 103% (inactive) with ACHN renal. The growth in the assay on A498 renal is 93.7% (inactive); in the assay on HL-60(TB) leukemia, 98.1% (inactive); in the assay on OVCAR-8 ovarian, 101% (inactive); in the assay on OVCAR-4 ovarian, 109% (inactive); in the assay with IGROV1 ovarian, 116% (inactive); with HS 578T breast it was 114% (inactive). In addition, the growth in the assay on T-47D breast is 112% (inactive); in the assay on HCC-2998 colon, 107% (inactive).

Consider `Cc1ccc(C(=O)C2CN(C)CCC2(O)c2ccc(C)cc2)cc1` (stereo not given), for which the growth in the assay with A549/ATCC NSCLC is 104% (inactive); in the assay with K-562 leukemia, 123% (inactive); in the assay with SF-295 CNS, 111% (inactive); in the assay on UACC-257 melanoma, 104% (inactive); in the assay on HCT-15 colon, 103% (inactive); with HT29 colon, 113% (inactive). For the same compound, the growth is 96% (inactive) in the assay with SNB-75 CNS; 108% (inactive) in the assay on PC-3 prostate; 114% (inactive) with SK-MEL-5 melanoma; 124% (inactive) in the assay with SK-MEL-2 melanoma; 94% (inactive) with A498 renal; 106% (inactive) with HL-60(TB) leukemia. Further, the growth in the assay on OVCAR-8 ovarian is 107% (inactive); in the assay on OVCAR-4 ovarian, 106% (inactive); in the assay with IGROV1 ovarian, 124% (inactive); with HS 578T breast it was 97% (inactive); with T-47D breast, 102% (inactive); with HCC-2998 colon, 98.3% (inactive).

Turning to `S=P(NC1CCCCC1)(N1CC1)N1CC1`, the growth in the assay on A549/ATCC NSCLC was 101% (inactive); in the assay on K-562 leukemia, 61.4% (inactive); in the assay with SF-295 CNS, 110% (inactive); in the assay with SF-539 CNS it was 107% (inactive); in the assay on UACC-257 melanoma it was 116% (inactive); with HCT-15 colon it was 108% (inactive). The growth in the assay with HT29 colon is 101% (inactive); in the assay with SNB-75 CNS, 93.2% (inactive); with SK-MEL-5 melanoma, 97% (inactive); with SK-MEL-2 melanoma, 114% (inactive); with ACHN renal it was 103% (inactive); in the assay with A498 renal, 96.2% (inactive). The growth in the assay with HL-60(TB) leukemia is 91.3% (inactive); in the assay with OVCAR-8 ovarian, 104% (inactive); in the assay with OVCAR-4 ovarian, 100% (inactive); with IGROV1 ovarian, 97.3% (inactive); in the assay with HS 578T breast it was 114% (inactive); with T-47D breast, 106% (inactive). Also, the growth with HCC-2998 colon was 131% (inactive).

Take `S=P(N1CCCCCC1)(N1CC1)N1CC1`: the growth in the assay on A549/ATCC NSCLC was 104% (inactive); with K-562 leukemia, 97% (inactive); in the assay on SF-295 CNS it was 117% (inactive); in the assay with SF-539 CNS, 102% (inactive); in the assay on UACC-257 melanoma, 106% (inactive); in the assay with HCT-15 colon, 118% (inactive). Moreover, the growth was 101% (inactive) in the assay on HT29 colon; 98.7% (inactive) in the assay on SNB-75 CNS; 93.7% (inactive) in the assay with PC-3 prostate; 107% (inactive) in the assay on SK-MEL-5 melanoma; 97.9% (inactive) in the assay on SK-MEL-2 melanoma; 104% (inactive) with ACHN renal. Also, the growth is 107% (inactive) in the assay with A498 renal; 84.3% (inactive) with HL-60(TB) leukemia; 100% (inactive) in the assay with OVCAR-8 ovarian; 117% (inactive) in the assay on OVCAR-4 ovarian; 90.1% (inactive) in the assay on IGROV1 ovarian; 122% (inactive) in the assay with HS 578T breast. In addition, the results for the growth with T-47D breast and with HCC-2998 colon were 94.5% (inactive) and 93.8% (inactive), respectively.

Consider `CC(=O)C1C(=O)N(C)C(=O)N(C)C1=O`, for which the growth in the assay on A549/ATCC NSCLC was 96.1% (inactive); with K-562 leukemia, 108% (inactive); in the assay on SF-539 CNS, 92% (inactive); in the assay with UACC-257 melanoma it was 98.6% (inactive); in the assay with HCT-15 colon it was 93.4% (inactive); in the assay with HT29 colon, 102% (inactive). For the same compound, the growth with SNB-75 CNS was 92.1% (inactive); in the assay on PC-3 prostate, 94.9% (inactive); in the assay on SK-MEL-5 melanoma, 99.7% (inactive); in the assay with SK-MEL-2 melanoma, 108% (inactive); with ACHN renal it was 95.4% (inactive); with A498 renal, 83.2% (inactive). Moreover, the growth in the assay with HL-60(TB) leukemia is 104% (inactive); in the assay on OVCAR-8 ovarian it was 109% (inactive); with OVCAR-4 ovarian, 105% (inactive); in the assay with IGROV1 ovarian, 113% (inactive); in the assay on HS 578T breast it was 107% (inactive); in the assay on T-47D breast it was 106% (inactive). In the assay with HCC-2998 colon, the growth was 112% (inactive).

Turning to `CCN(CC)c1ccc(C=C2C(=O)NC(=S)NC2=O)cc1`, the growth is 89.2% (inactive) with A549/ATCC NSCLC; 78% (inactive) with K-562 leukemia; 99.3% (inactive) with SF-295 CNS; 97.4% (inactive) in the assay on SF-539 CNS; 91.3% (inactive) with UACC-257 melanoma; 77.5% (inactive) in the assay on HCT-15 colon. For the same compound, the growth was 92.2% (inactive) with HT29 colon; 75.8% (inactive) with SNB-75 CNS; 93.4% (inactive) in the assay with SK-MEL-5 melanoma; 98.1% (inactive) in the assay on SK-MEL-2 melanoma; 95.7% (inactive) in the assay with ACHN renal; 97.5% (inactive) in the assay with A498 renal. For the same compound, the growth in the assay with HL-60(TB) leukemia is 42.7% (inactive); with OVCAR-8 ovarian it was 93% (inactive); in the assay on OVCAR-4 ovarian, 90.9% (inactive); in the assay on IGROV1 ovarian it was 100% (inactive); in the assay with HS 578T breast it was 88.6% (inactive); in the assay with T-47D breast, 78% (inactive). Also, the growth in the assay with HCC-2998 colon is 96.8% (inactive).

In the case of `C1CNC2CCCC2C1` (stereo not given), the growth was 110% (inactive) with A549/ATCC NSCLC; 112% (inactive) in the assay on K-562 leukemia; 104% (inactive) in the assay with SF-295 CNS; 102% (inactive) with SF-539 CNS; 106% (inactive) with UACC-257 melanoma; 99.2% (inactive) with HCT-15 colon. The growth in the assay with HT29 colon was 102% (inactive); in the assay with SNB-75 CNS, 86.3% (inactive); in the assay with PC-3 prostate, 101% (inactive); in the assay with SK-MEL-5 melanoma, 96.7% (inactive); in the assay on SK-MEL-2 melanoma it was 106% (inactive); with ACHN renal, 103% (inactive). The growth in the assay on A498 renal was 107% (inactive); in the assay on HL-60(TB) leukemia, 117% (inactive); in the assay on OVCAR-8 ovarian, 106% (inactive); in the assay on OVCAR-4 ovarian, 102% (inactive); in the assay on IGROV1 ovarian, 117% (inactive); in the assay with HS 578T breast, 111% (inactive). The growth with T-47D breast is 108% (inactive); with HCC-2998 colon it was 107% (inactive).
